Measured values as given in PubChem BioAssay (NCI).
The panel holds about 79,000 compounds, 15% with a hit somewhere; the sample as a whole holds those more often. No stated cut-off is given here; in the data, active means growth inhibition above about 70%; inactive means the rest.

Columns and labels:
[1] = NCI Yeast Anticancer Drug Screen. Data for the rad50 strain (AID 155);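 further: 0% = growth of vehicle-only cultures of the same strain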; conditions: S. cerevisiae rad50 strain growth inhibition; at 50.0 µM; hits give high values
Summary of the method: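 Yeast carrying a defined DNA repair defect were exposed to test compounds, and growth was compared with vehicle-treated controls to give percent inhibition.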

[2] = NCI Yeast Anticancer Drug Screen. Data for the mec2-1 strain (AID 157); conditions: S. cerevisiae mec2-1 strain, at 50.0 µM, hits give high values
Summary of the method: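 Growth inhibition is read against vehicle-treated controls after compound exposure of the mec2-1 yeast strain, which is defective in DNA damage repair or cell cycle control.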

[3] = NCI Yeast Anticancer Drug Screen. Data for the sgs1 mgt1 strain (AID 161);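 further: 0% = growth of cultures given vehicle only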; conditions: S. cerevisiae sgs1 mgt1 strain, at 50.0 µM, hits give high values
Summary of the method: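 Compounds are added to genetically altered yeast, and growth is compared with cultures given vehicle alone to give percent inhibition.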

[4] = NCI Yeast Anticancer Drug Screen. Data for the cln2 rad14 strain (AID 165);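 further: 0% = growth equal to vehicle treated cultures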; conditions: S. cerevisiae cln2 rad14 strain, at 50.0 µM, hits give high values
Summary of the method: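 Growth inhibition, relative to vehicle-treated controls, is the read-out. The test organism is a yeast strain with defined genetic alterations, cln2 rad14.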

[5] = NCI Yeast Anticancer Drug Screen. Data for the bub3 strain (AID 167); conditions: S. cerevisiae bub3 mutant strain, at 50.0 µM, hits give high values
Summary of the method: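 Compounds were applied to a genetically altered yeast strain carrying a cell-cycle control defect. Growth inhibition was scored against vehicle-treated controls.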

[6] = NCI Yeast Anticancer Drug Screen. Data for the mlh1 rad18 strain (AID 175); conditions: S. cerevisiae mlh1 rad18 strain growth inhibition; at 50.0 µM; hits give high values
Summary of the method: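 Cells of a genetically altered yeast strain, deficient in DNA damage repair, were treated with compound. Their growth was then compared with that of vehicle-treated cultures to give inhibition.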

Measured: growth inhibition

COc1ccc2c(C)cc(N/N=C/c3ccc(C)s3)nc2c1
inactive: [1] -23.4% | [2] -26.5% | [3] -19.4% | [4] 9.05% | [5] -39.1% | [6] -12.1%

COc1ccc(CC2C(=O)NC(=O)NC2=O)cc1OCc1ccccc1
inactive: [1] 14.7% | [2] -1.75% | [3] -14.1% | [4] -10% | [5] -17.4% | [6] -44.6%

COC(=O)C(/C(=N/NC(N)=O)C(=O)Nc1ccc(C)cc1)c1nc2ccc([N+](=O)[O-])cc2[nH]c1=O (stereo unspecified)
inactive: [1] 22.1% | [2] 26.3% | [3] 0.45% | [4] -48.4% | [5] -11% | [6] 42.8%

CC/C(Cl)=N\OC(=O)Nc1ccc(OC)cc1
inactive: [1] -5.35% | [2] -16.1% | [3] -3.3% | [4] 2.6% | [5] 1.15% | [6] -68.8%

C=C1C(=O)OC2CC(C)C3(O)CCC(=O)C3(C)CC12 (stereo unspecified)
inactive: [1] -14.8% | [2] -24.9% | [3] -5.2% | [4] 4.45% | [5] -18.4% | [6] -33.5%

COc1cc2c(cc1C1COc3cc4occc4cc3C1=O)OCO2 (stereo unspecified)
inactive: [1] 5.15% | [2] -33.8% | [3] 4.05% | [4] 6.8% | [5] -4.45% | [6] -25.6%

N/N=C(\C(=O)Nc1ccc([N+](=O)[O-])cc1)C(C1=Nc2cc([N+](=O)[O-])ccc2NC1)[N+](=O)[O-] (stereo unspecified)
inactive: [1] 34.7% | [2] 11.7% | [3] 12.8% | [4] -41.5% | [5] 5% | [6] 16.9%

COc1cc(N(CCC#N)CCC#N)ccc1/C(N=Nc1ccc(Cl)cc1)=N/NC(=O)c1cc(Br)ccc1O
inactive: [1] 7.6% | [2] -7.45% | [3] -6.45% | [4] 7.2% | [5] 17.8% | [6] 52%

C=CCn1c2c(c3ccccc3c1=O)C(=O)c1ccccc1-2
inactive: [1] 43.9% | [2] -6.5% | [3] 1.7% | [4] 30.9% | [5] -8.5% | [6] -49.9%

CC(C)CCCC(C)[C@H]1CC[C@H]2[C@@H]3CC[C@H]4C[C@@H](CCC=C(c5cc(Cl)c(O)c(C(=O)O)c5)c5cc(Cl)c(O)c(C(=O)O)c5)CC[C@]4(C)[C@H]3CC[C@]12C (stereo partly specified) (tested in a mixture with another compound)
inactive: [1] 0.95% | [2] 22.4% | [3] 3.45% | [4] -8.4% | [5] 10.7% | [6] 51.2%

O=C1NC(N/N=C\c2ccccc2)=N/C1=C/c1ccccc1
inactive: [1] -2.9% | [2] 5.2% | [3] -0.1% | [4] 2.25% | [5] -0.3% | [6] -26.5%
